HP1b chromo inh – HTS for Inhibitors of HP1-beta Chromodomain Interactions with Methylated Histone Tails. Chromobox protein homolog 1 (Homo sapiens), P83916. Potency, µM (series often up to 114 µM), for inactives: top-dose activity change, negative = inhibition, hits mostly inhibitors. hit rate 0.56% among 390,000. AID 540317, 2011. AlphaScreen HP1-beta / biotin-H3K9me3 peptide binding; further: potency means the concentration at half of the fitted maximal effect; nearly all actives have a fitted effect of over 70% in size
Target sequence (P83916 whole entry, looked up): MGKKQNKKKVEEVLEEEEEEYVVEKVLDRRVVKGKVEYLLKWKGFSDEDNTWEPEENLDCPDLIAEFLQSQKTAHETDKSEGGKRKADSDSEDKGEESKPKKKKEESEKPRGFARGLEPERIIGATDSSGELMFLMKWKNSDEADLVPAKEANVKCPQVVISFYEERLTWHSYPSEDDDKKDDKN
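HP1-beta protein (50 nM final) preincubated 30 min at room temperature with biotinylated H3(1-18)K9me3 peptide (50 nM) in PBS pH 7.4, 0.01% Tween-20, then compound added for 30 min. AlphaScreen streptavidin donor/nickel chelate acceptor beads (10 ug/mL final), 30 min dark, luminescence read.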
PLK1 PBD block – qHTS for Inhibitors of PLK1-PDB (polo-like kinase 1 - polo-box domain): Primary Screen. Serine/threonine-protein kinase PLK1 (Homo sapiens), P53350. Potency, µM, for inactives: max response, negative = inhibition, hits mostly inhibitors. AID 720504, 2013. hit rate 2.8% among 360,000. Plk1 PBD binding of FITC phosphopeptide, fluorescence polarization; further: potency means the concentration at half of the fitted maximal effect; series mostly up to about 57 µM; on the % scale 0 is the no-effect control and ±100 the full control effect; nearly all actives have a fitted effect of over 65% in size
JMJD2A Tudor – qHTS Assay for Inhibitors of JMJD2A-Tudor Domain | AlphaScreen JMJD2A-Tudor / H3K4me3 peptide binding | Potency, µM (doses to about 114 µM), inactives show top-dose activity change, negative = inhibition, hits mostly inhibitors | hit rate 4.4% among 390,000 | AID 504339, 2011; further: potency means the concentration at half of the fitted maximal effect; on the % scale 0 is the no-effect control and ±100 the full control effect; nearly all actives have a fitted effect of over 50% in size
PI5P4K alpha inh – qHTS for Inhibitors of phosphatidylinositol 5-phosphate 4-kinase (PI5P4K). hit rate 1.2% among 330,000. Phosphatidylinositol 5-phosphate 4-kinase type-2 alpha (Homo sapiens), P48426. AID 652105, 2013. max response, %. PI5P4Kalpha enzyme, ADP-Glo luminescence, 60 min; stronger effect = lower value; active means max response of -50% or lower; inconclusive means between -30% and -50%; inactive means -30% or higher; further: value at the top dose of about 77 µM; on the % scale 0 is the no-effect control and ±100 the full control effect
Target sequence (P48426 whole entry, looked up): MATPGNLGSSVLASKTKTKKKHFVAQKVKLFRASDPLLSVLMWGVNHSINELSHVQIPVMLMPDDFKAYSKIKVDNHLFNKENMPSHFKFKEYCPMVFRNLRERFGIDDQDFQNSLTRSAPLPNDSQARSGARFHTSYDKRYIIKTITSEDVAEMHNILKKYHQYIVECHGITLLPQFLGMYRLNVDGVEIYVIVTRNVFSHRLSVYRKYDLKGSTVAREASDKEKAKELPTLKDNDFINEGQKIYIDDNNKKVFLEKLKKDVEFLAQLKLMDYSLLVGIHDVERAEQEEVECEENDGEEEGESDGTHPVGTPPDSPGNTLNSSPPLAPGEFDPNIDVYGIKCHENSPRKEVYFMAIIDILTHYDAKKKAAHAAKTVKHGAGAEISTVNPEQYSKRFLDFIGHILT
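PI5P4Kalpha ADP-Glo assay; 5 microM ATP final; 60 min RT reaction; HEPES pH 7.4/EGTA/CHAPS, 5% DMSO; controls lacking substrate or enzyme; luminescent end-point.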
GCN5L2 inh – qHTS Assay for Inhibitors of GCN5L2 | Histone acetyltransferase KAT2A (Homo sapiens), Q92830 | GCN5L2 HAT assay, ThioGlo1 CoA-SH fluorescence | Potency, µM (top dose mostly 58.9 µM), for inactives: at the top dose activity change, negative = inhibition, usual class: inhibitors | hit rate 0.21% among 390,000 | AID 504327, 2011; further: potency means the concentration at half of the fitted maximal effect; on the % scale 0 is the no-effect control and ±100 the full control effect
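Titration-based screen in which CoA formation is detected via maleimide probe ThioGlo1 (50uM) turning fluorescent on thiol reaction; substrates H3(1-25) 75uM and acetyl-CoA 70uM, GCN5L2 20nM, 20 min incubation at room temperature.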
BAZ2B block – qHTS Assay for Inhibitors of BAZ2B. Bromodomain adjacent to zinc finger domain protein 2B (Homo sapiens), Q9UIF8. AlphaScreen BAZ2B-H3K14Ac peptide displacement. Potency, µM (doses to about 114 µM), without a hit: at the highest dose activity change, negative = inhibition, hits mostly inhibitors. hit rate 4.4% among 360,000. AID 504333, 2011; further: potency means the concentration at half of the fitted maximal effect; on the % scale 0 is the no-effect control and ±100 the full control effect; nearly all actives have a fitted effect of over 60% in size
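AlphaScreen displacement: compounds (up to 110uM) incubated 30 min at room temperature with a preformed 50 nM BAZ2B/50 nM biotinylated H3K14Ac peptide complex in PBS pH 7.4 with Tween-20. Donor and acceptor beads at 10 ug/mL final added, 20 min light-protected before reading.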
Active calls of the source: *; ? = inconclusive; nt = not tested or not shown; [ ] = remark or other dose. A selection: hits, their analogues and other compounds. The true share with any hit is near 7%. Unless noted, the call rests on the fitted dose curve; in most records, active means well fitted curve in the direction sought with a large enough effect; inconclusive means small, poorly fitted or top-dose-only effect, or another doubt; inactive means no such curve, though single readings can be large; an effect the other way counts as inactive or inconclusive.

SMILES	HP1b chromo inh	PLK1 PBD block	JMJD2A Tudor	PI5P4K alpha inh	GCN5L2 inh	BAZ2B block
CC1CN(CCOc2ccc(Cl)cc2Cl)CC(C)O1 (stereo not drawn)	?	0%	8.9µM*	-1	-1%	-37%
O=C(CSc1nc(-c2cccs2)nc2cc(=O)[nH]n12)Nc1ccccc1Cl	20%	nt	?	nt	-12%	79µM*
COc1ccc(C2C=C(c3ccccc3)Nc3nc(NS(=O)(=O)c4ccccc4)nn32)cc1 (stereo not drawn)	22%	nt	-16%	nt	-3%	-7%
N#Cc1cnc(Sc2ccccc2)nc1	-28%	30µM*	?	-10	-8%	3%
C/C(=C/CCC(C)C1CCC2(C)C3CCC4C(C)(C)C(=O)CCC4(C)C3=CCC12C)C(=O)O (stereo not drawn)	nt	nt	nt	nt	-9%	50µM*
COC(=O)[C@@]12CCCN1[C@H](c1ccc(-c3ccc(Cl)c(Cl)c3)c(OC)c1)[C@H]1C(=O)N(C)C(=O)[C@H]12	19%	6%	?	15	-17%	nt
CCOc1cc(N2CCOCC2)c(OCC)cc1NCC(=O)N1CCN(Cc2ccccc2)CC1	20µM*	2%	0.79µM*	2	-11%	20µM*
O=C(O)c1ccccc1N/N=C/c1c(Sc2nnnn2-c2ccccc2)nc2ccccn2c1=O	-25%	9%	?	-7	-6%	45µM*
CC(C)(C)c1ccc2c(c1)N(CC(=O)O)C(=O)CO2	36%	3%	-8%	nt	17%	-34%
CC1=CC(C)(C)Nc2ccc(OC(=O)CN3C(=O)CCC3=O)cc21	14%	-6%	-6%	nt	-1%	-5%
CCOCCCN(C(=O)Cn1nnc(-c2ccc(C)o2)n1)C(C(=O)NCC1CCCO1)c1ccc(F)cc1 (stereo not drawn)	29%	4%	-7%	0	-3%	0%
CCCCCNc1nc2c(-c3ccccc3)nnn2c2ccccc12	37%	nt	-10%	nt	-5%	-2%
CCN(CCCNC(=O)COc1cc(=O)n(C)c2ccccc12)c1cccc(C)c1	-1%	4%	?	1	-2%	50µM*
O=C(NCc1ccccc1)C1CCCN1C(=O)Nc1ccccc1[N+](=O)[O-] (stereo not drawn)	31%	4%	0%	-3	-5%	-7%
CCN(C(=O)c1cccc(S(=O)(=O)N2CCc3ccccc32)c1)C1CCS(=O)(=O)C1 (stereo not drawn)	27%	-15%	-1%	5	-4%	10%
CC1(C)Cc2ccccc2C(CSc2ccccc2C(=O)O)=N1	-39%	-17%	56µM*	-15	1%	50µM*
COc1ccnc(CSC(N)=Nc2ccccc2C(F)(F)F)c1	40%	-10%	-6%	1	3%	-3%
COC(=O)C1=C(N)Oc2cc(C)[nH]c(=O)c2C1c1ccccc1OC (stereo not drawn)	36%	-8%	-18%	-3	3%	-14%
CSc1nc(SCC(=O)O)c2sc3nc(-c4ccccc4)c4c(c3c2n1)CCC4	?	12µM*	28µM*	-17	?	22µM*
Clc1ccc(CCNC(c2ccc(Cl)cc2)c2nnc(-c3ccccc3)o2)cc1 (stereo not drawn)	89%	nt	60%	nt	-13%	49%
Cc1ccc(/C=C/C(=O)c2ccccc(=O)c2O)cc1C	?	30µM*	79µM*	-21	-3%	71µM*
CCN(/N=C/C=C/c1ccccc1)c1cc(=O)n(C)c(=O)[nH]1	15%	-9%	-22%	2	-5%	?
CCc1n[n+](CC(=O)c2ccccc2)c(N)s1	21%	-4%	0%	-5	-14%	-16%
O=C(Nc1ccc(N2CCN(C(=O)c3ccc(Cl)cc3)CC2)cc1)c1ccc(Br)o1	-14%	-3%	-35%	3	-26%	?
Cc1ccc(NC(=O)CN2C(=O)S/C(=C\c3cccn3-c3cccc(C(=O)O)c3)C2=O)c(C)c1	50µM*	24µM*	22µM*	?	-14%	40µM*
SMILES	HP1b chromo inh	PLK1 PBD block	JMJD2A Tudor	PI5P4K alpha inh	GCN5L2 inh	BAZ2B block
O=C1/C(=C/c2ccco2)SC(=S)N1c1cccnc1	16µM*	17µM*	8.9µM*	-105*	28µM*	10µM*
C=CC[C@@H](CC(=O)N[C@H](CO)Cc1ccccc1)C(=O)N[C@H](COC(=O)[C@@H](CC=C)Cc1ccc(F)cc1)Cc1c[nH]c2ccccc12	14%	-2%	-35%	11	-6%	nt
COc1cc(NC(=O)[C@H](C)NC(=O)N2CCn3c2nc2ccccc23)cc(OC)c1	40%	?	-24%	5	-10%	50µM*
O=C(c1ccccc1)N1CCCCC1CCN1CCCCC1 (stereo not drawn)	35%	nt	-10%	nt	1%	-2%
Cc1nnsc1C(=O)N1CCCC(C)(C(=O)NS(=O)(=O)C2CC2)C1 (stereo not drawn)	nt	-2%	nt	4	nt	nt
CCCc1[nH][nH]c(=O)c1C(c1ccc(Br)cc1)C(C#N)C#N (stereo not drawn)	12%	6µM*	-33%	nt	-4%	-32%
CCOc1cc(CNc2ccc(N3CCOCC3)cc2)cc(Br)c1OCC	45µM*	-7%	20µM*	-7	-11%	18µM*
CC1CCN(c2[nH]c(=S)c(C#N)c3c2CCCC3)CC1	32%	?	-6%	nt	-2%	8%
CCN1C(=O)/C(=C/N2CCc3ccccc3C2)SC1=S	15%	-1%	-26%	3	-11%	15%
COc1ccc(S(=O)(=O)N(C)c2ccc(C(=O)NCc3ccccn3)cc2)cc1	34%	-3%	-5%	-7	-3%	-2%
CSc1nc(-c2ccco2)cc(C(F)(F)F)c1C#N	-7%	17µM*	-2%[57.1 µM]	5	-8%	13%
Nc1c(C(=O)Nc2ccc(F)cc2)sc(=S)n1-c1ccccc1F	-22%	4.7µM*	-19%	-20	-14%	-12%
CN(C)CCNc1nc2sc3c(c2c(=O)n1CCc1ccccc1)CCCCC3	-24%	-9%	50µM*	13	-1%	45µM*
Cc1cc(C(=O)COC(=O)Cc2ccc(Br)cc2)c(C)n1C	2%	-1%	-30%	5	-11%	50µM*
CCc1cc2ccc(C)cc2nc1SCC(=O)N1CCN(C(=O)c2ccco2)CC1	?	24µM*	89µM*	-27	-5%	?
O=C(C(c1ccccc1)c1ccccc1)N1CCN(Cc2ccncc2)CC1	?	-5%	?	0	0%	?
CC1=Cc2ccccc2C(C#N)N1C(=O)c1ccccc1 (stereo not drawn)	32%	-16%	-14%	2	-4%	19%

Assay outcomes from PubChem BioAssay.
